Screens deposited in PubChem BioAssay by several laboratories.
SKKanGAS inh – SKKanGAS growth inhibition | 1.3% of 300,000 active | S. pyogenes SKKanGAS, kanamycin growth, BacTiter-Glo, 6 h | inhibition, % at 7.5 µM;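 active = mean replicate score, as percent of positive control median, at least 50; inconclusive = mean below 50 but one replicate at or above 50; inactive = mean and every replicate below 50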;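 also: strain carries kanamycin resistance gene driven by streptokinase promoter and grows in 40 µg/ml kanamycin; loss of luminescence reflects streptokinase promoter inhibition or plain growth inhibition; 0% = median of DMSO wells and 100% = positive control at its reference dose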
tim23-1 inh – inhibits growth of tim23-1 mutant yeast | S. cerevisiae tim23-1 growth, BacTiter-Glo luminescence, 24 h | inhibition, % at 20 µM | 1.3% of 330,000 active | AID 463212;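 active = growth inhibition of the mutant yeast at or above 50%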;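 also: temperature-sensitive mutant grown at 25 °C; plate controls were DMSO-treated mutant yeast for no effect and medium wells lacking yeast for full effect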
tim10-1 inh – inhibits growth of tim10-1 mutant yeast; AID 463190; 2.2% of 330,000 active; inhibition, % at 20 µM; S. cerevisiae tim10-1 ts strain growth, BacTiter-Glo, 24 h;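 active = inhibition of at least 40%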;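 also: mutant grown at 25 °C; 0% = DMSO wells with yeast and 100% = wells holding no yeast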
PfHsp90 yeast 2 – growth inhibition of yeast expressing Plasmodium Hsp90; S. cerevisiae expressing PfHsp90, BacTiter-Glo ATP, 48 h; yeast lacking PDR1 and PDR3 efflux regulators; inhibition, % at 9.4 µM; 0.32% of 310,000 active; AID 504621;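 active = every replicate shows inhibition above about 80%, whatever the replicate mean, limit read from the data; inconclusive = mean inhibition reaches the set limit but some replicate falls short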;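 also: 0% = DMSO neutral controls and 100% = 20 µM radicicol positive controls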
NALP1 yeast inh – NALP1 inhibition; S. cerevisiae NALP1/ASC/caspase-1 growth, X-gal OD620, 72 h; inhibition, % at 10 µM; 0.61% of 280,000 active; in the data active = inhibition mostly above about 24%, no sharp cut-off; inactive = mostly below about 32%
TIM10 inh – inhibits growth of TIM10 yeast strain. S. cerevisiae TIM10 strain growth, BacTiter-Glo luminescence, 24 h. inhibition, % at 10 µM. 1.4% of 330,000 active;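 active = inhibition of 40% or more at the single tested concentration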;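 also: wild-type TIM10 isogenic control strain grown at permissive 25 °C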
tim10-1 confirm – tim10-1 yeast growth inhibition, confirmed | shares compounds with tim10-1 inh | S. cerevisiae tim10-1 ts strain growth, BacTiter-Glo, 24 h | inhibition, % at 20 µM | 56% of 7,400 active | AID 463213;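 active = inhibition of yeast growth at or above a set limit in either of two repeat tests at 20 µM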;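 also: tim10-1 mutant grown at permissive 25 °C to find synthetic lethal compounds; 0% = DMSO yeast wells and 100% = medium wells without yeast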
tim10 confirm – confirmation of TIM10 yeast growth inhibitors; S. cerevisiae tim10 strain growth, BacTiter-Glo luminescence, 24 h; shares compounds with TIM10 inh; inhibition, % at 10 µM; 63% of 4,600 active;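 active = inhibition of yeast growth at or above a set limit in either of two replicates at 10 µM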;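 also: this counterscreen used the strain with wild-type TIM10; 0% = yeast with DMSO and 100% = medium wells lacking yeast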
tim23-1 confirm – confirmation of tim23-1 mutant yeast growth inhibitors; inhibition, % at 20 µM; shares compounds with tim23-1 inh; S. cerevisiae tim23-1 growth, BacTiter-Glo luminescence, 24 h; AID 463218; 83% of 4,400 active;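 active = inhibition above about 39% in either of two replicate wells at 20 µM, limit read from the data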;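 also: temperature-sensitive tim23-1 mutant grown at 25 °C; 0% = DMSO wells with yeast and 100% = medium wells without yeast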
* marks the source's active call; other numbers are inactive results; ? = inconclusive; nt = not tested or not shown. Most compounds without a hit are left out; they make up all but 4.8% or so of the library.

SMILES	SKKanGAS inh	tim23-1 inh	tim10-1 inh	PfHsp90 yeast 2	NALP1 yeast inh	TIM10 inh	tim10-1 confirm	tim10 confirm	tim23-1 confirm
FC(F)(F)c1nc(-c2ccncc2)ncc1-c1nnnn1-c1ccccc1	0	9	11	-20	20	-15	nt	nt	nt
Cc1[nH]n(-c2ccccc2)c(=O)c1C(C[N+](=O)[O-])c1ccc(Cl)cc1 (stereo unspecified)	7	86*	58*	nt	108*	49*	48*	28	84*
c1ccc2[nH]c(NN=C3CCCCCC3)nc2c1	21	-3	14	-6	-5	2	nt	nt	nt
Cc1cc(C)n(S(=O)(=O)c2ccc(F)cc2)n1	-2	4	3	2	-5	-7	nt	nt	nt
Oc1ccc(-c2nccc(-c3ccc(F)cc3)n2)cc1	8	62*	52*	-32	20	34	54*	nt	-16
C=CCOC(=O)/C(=C\c1ccccc1)NC(=O)c1ccco1	1	22	19	-6	8	17	nt	nt	nt
COc1ccc(-n2cnc3cc(NCc4cccs4)ccc32)cc1	31	58*	40*	15	-21	34	-1	nt	41*
CS(=O)(=O)N(CC(=O)Nc1cccc([N+](=O)[O-])c1)c1ccccc1F	-5	4	5	21	11	3	nt	nt	nt
COc1cccc(C(=O)Nc2ccc(Cl)c(C(F)(F)F)c2)c1	8	68*	64*	57	31	61*	57*	50*	75*
CCN(CC)c1ccc2nc3ccc(N)cc3[n+](-c3ccccc3)c2c1	nt	59*	57*	59	nt	36	43*	nt	57*
Cc1ccc(C=C2C(Cl)=C(Cl)C(Cl)=C2Cl)cc1	78*	74*	64*	nt	7	64*	78*	78*	53*
CC1=CSC2=NC(=O)/C(=C\c3cccn3-c3ccccc3)C(=N)N12	-10	-8	22	-69	0	14	nt	nt	nt
Cc1nc(SCC(=O)O)c(C#N)c2c1CCCC2	-6	17	3	-16	-14	4	nt	nt	nt
COc1cc(Br)cc(CNc2ccc(F)c([N+](=O)[O-])c2)c1O	3	54*	55*	-18	6	44*	33*	40*	56*
O=C(Nc1ccc(OCC(=O)N2CCC(Cc3ccccc3)CC2)cc1)c1ccco1	8	72*	59*	16	27	68*	60*	43*	79*
Cc1nc2c(Br)cc(Br)cc2cc1O	-2	76*	71*	-9	9	50*	61*	45*	83*
CC(C)n1cc(NC(=O)C2CC(c3cccc(Br)c3)=NO2)cn1 (stereo unspecified)	3	8	26	-19	-8	10	nt	nt	nt
O=C(NC(=S)Nc1ccc2c(c1)OCCO2)c1cccc(Br)c1	-1	51*	45*	-32	14	45*	21	0	42*
Cc1ccc(-c2cc(-c3ccccc3)no2)c(O)c1	5	nt	nt	-7	27	nt	nt	nt	nt
O=C(Oc1c(Cl)cc(Cl)c2cccnc12)c1ccco1	85*	89*	65*	129*	31	71*	48*	67*	72*
CN(Cc1ccc(F)cc1)C(=O)c1cccc(NS(=O)(=O)c2ccccc2)c1	7	9	13	0	13	5	nt	nt	nt
O=c1c(O)c(-c2cccs2)oc2ccc(Cl)cc12	66*	53*	42*	-7	2	72*	32*	59*	66*
CC1(C)C(CSc2nc3ccccc3[nH]2)C1(Cl)Cl (stereo unspecified)	0	57*	45*	-4	6	35	25	nt	60*
Cc1[nH]n(-c2ccccc2)c(=O)c1C(C[N+](=O)[O-])c1ccc(F)cc1 (stereo unspecified)	9	83*	60*	18	109*	48*	41*	12	64*
COc1cc(O)sc1C=Nc1ccc(Cl)cc1	-10	2	23	nt	7	37	nt	nt	nt
SMILES	SKKanGAS inh	tim23-1 inh	tim10-1 inh	PfHsp90 yeast 2	NALP1 yeast inh	TIM10 inh	tim10-1 confirm	tim10 confirm	tim23-1 confirm
COc1cccc(N2CCN(S(=O)(=O)c3ccc4c(c3)NC(=O)CS4)CC2)c1	9	1	2	-25	19	-2	nt	nt	nt
O=C(Nc1nc(-c2nc3ccccc3s2)cs1)c1ccco1	-3	-12	-6	-39	-73	-35	nt	nt	nt
COc1cc2c(cc1OC)C(C)N(C(=O)Nc1cc(C)cc(C)c1)CC2 (stereo unspecified)	0	18	23	-8	-11	12	nt	nt	nt
O=c1ccc2ccc(O[C@@H]3O[C@H](CO[C@@H]4OC[C@](O)(CO)[C@H]4O)[C@@H](O)[C@H](O)[C@H]3O)cc2o1	nt	10	1	-14	nt	2	nt	nt	nt
CSc1ncccc1C(=O)Nc1ccccc1N1CCOCC1	nt	18	16	-7	nt	7	nt	nt	nt
Oc1c(Br)cc(Br)cc1/C=N/c1nc2c(s1)CCCC2	51*	76*	53*	74	nt	42*	28	30	91*
Cc1nn2c3ccccc3n(CCN3CCCCC3)c2nc1=O	10	8	4	12	9	4	nt	nt	nt
Cc1sc(NC(=O)CSc2nnc(N)s2)c(C#N)c1C	0	7	6	0	16	-10	nt	nt	nt
Cc1noc2ncnc(Sc3ccc(Br)cc3)c12	6	65*	54*	-21	-3	36	74*	nt	68*
O=C(O)c1cnc(-c2ccccc2)nc1Sc1ccc(Cl)cc1Cl	?	51*	53*	nt	4	13	15	nt	-44
N#C/C(=C/c1ccc(-c2ccc(Br)cc2)o1)C(=O)NC1CCCCC1	14	19	22	0	31	19	nt	nt	nt
O=C(NC1=NCCS1)c1cc(-c2cccs2)nc2ccccc12	1	50*	48*	-11	nt	46*	46*	31*	54*
Cc1c(Cc2ccccc2)c(NCCN(C)C)n2c(nc3ccccc32)c1C#N	-3	58*	48*	111*	39	69*	57*	80*	69*
O=C1c2ccccc2C(=O)c2c(O)c(O)cc(O)c21	nt	77*	47*	-4	nt	38	29	nt	70*
C=CCc1cccc(/C=N/NC(=O)CNc2ccccc2OC)c1O	6	25	47*	-18	0	97*	30	47*	nt
NNC(=O)c1[nH]c2ccc(Cl)cc2c1-c1ccccc1	4	61*	51*	16	-8	19	52*	nt	42*
